High-throughput results from PubChem.
Rows were chosen to be rich in hits. Some 19% of all compounds tested hit in one or more screens of this group.
HT1080 IDH1KD tx – qHTS for induction of synthetic lethality in tumor cells producing 2HG: qHTS for the HT-1080-IDH1KD cell line. Potency, µM (series often up to 46.1 µM), usual class: cytotoxic. HT-1080 IDH1 knockdown viability, ATP luminescence, 48 h. AID 686971, 2013. actives 2% (n = 360,000)
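Assay cells: HT-1080 with IDH1 knockdown, 750 per well, RPMI/5% FBS. Exposure: 48 h at 37 °C following 2 h pre-incubation. Read: CellTiter-Glo luminescence; fitted concentration-response, curve class assigned.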
TDP1 cell noCPT – qHTS for Inhibitors of human tyrosyl-DNA phosphodiesterase 1 (TDP1): qHTS in cells in absence of CPT; DT40 Tdp1-/- hTDP1 cells, no CPT, ATP luminescence, 48 h; actives 15% (n = 420,000); Potency, µM (top dose mostly 46.2 µM), hits mostly inhibitors; note: nearly all actives have a fitted effect of over 55% in size
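Readout: luminescence from CellTiter-Glo after 30 min in the dark at RT. Cells: DT40 Tdp1-/- with stable hTDP1, 400/well. Exposure: compounds alone, ≥48 hr, 37 °C.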
HT1080NT lethal – qHTS for induction of synthetic lethality in tumor cells producing 2HG: qHTS for the HT-1080-NT fibrosarcoma cell line | HT-1080-NT fibrosarcoma viability, CellTiter-Glo ATP luminescence, 48 h | Potency, µM (series often up to 46.1 µM), most hits filed as cytotoxic | actives 1.6% (n = 360,000);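 note: NT is the 2HG producing partner of a matched IDH1 knockdown line; nearly all actives have a fitted effect of over 55% in size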
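Luminescent CellTiter-Glo readout after 48 hours of compound exposure at 37 degrees C defined viability of HT-1080-NT cells. Activity was normalized to DMSO wells and cell-free media wells; concentration-response curves were fitted and assigned curve classes.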
TDP1 cell CPT – qHTS for Inhibitors of human tyrosyl-DNA phosphodiesterase 1 (TDP1): qHTS in cells in presence of CPT; chicken DT40 Tdp1-/-;hTDP1 cells + 20 nM CPT, ATP luminescence, 48 h; actives 12% (n = 420,000); AID 686979, 2013; Potency, µM (series often up to 46.2 µM), most hits filed as inhibitors; note: nearly all actives have a fitted effect of over 55% in size
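Chicken DT40 Tdp1-/- cells stably complemented with human TDP1 were seeded at 400 cells/well in medium containing 20 nM camptothecin, exposed to pin-transferred compounds, and grown at 37 °C for at least 48 hr. Viability was read as ATP luminescence.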
IL1B secr inh – qHTS for Inhibitors of Inflammasome Signaling: IL-1-beta AlphaLISA Primary Screen; activity change, % at 57.5 µM; actives 4.7% (n = 360,000); THP-1 LPS/ATP IL-1B secretion, AlphaLISA, 16 h; active compounds read low; in the data active = activity change below about -50%; inconclusive = mostly about -30% to -49%
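THP-1 cells pretreated 1 hr with compounds (up to 57.5 uM final), then stimulated with LPS (250 ng/mL final) plus ATP (1.25 mM final); secreted IL-1B measured by AlphaLISA after 16 hr, decreased signal indicating inhibition.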
Of the large screens only hits and unclear results are named; the others gave an inactive call. Unless noted, calls come from the whole dose curve; as a rule, active = well fitted curve in the direction sought with a large enough effect; inconclusive = small, poorly fitted or top-dose-only effect, or another doubt; inactive = no such curve, though single readings can be large; an effect the other way counts as inactive or inconclusive.

COc1ccc(CNC(=S)Nc2cccc(C)c2)cc1	TDP1 cell noCPT inconclusive
COc1ccccc1NC(=O)c1sc2nc3n(c(=O)c2c1C)N=C(c1cccc(Br)c1)CS3	none (no result: HT1080 IDH1KD tx, HT1080NT lethal, IL1B secr inh)
O=C(COc1ncnc2ccccc12)Nc1ccccc1[N+](=O)[O-]	none
COc1ccc(/C(C)=N/OC/C(O)=C(\C#N)c2nc3ccccc3[nH]2)cc1OC	TDP1 cell noCPT 16.4µM, HT1080NT lethal inconclusive, TDP1 cell CPT inconclusive
CC(C)C1C(C#N)=C(N)Oc2n[nH]c(-c3ccc4ccccc4c3)c21 (centres undefined)	HT1080 IDH1KD tx inconclusive, TDP1 cell noCPT 10µM, HT1080NT lethal inconclusive, TDP1 cell CPT inconclusive
CCC(=O)Nc1sc(Cc2ccccc2)c(C)c1C(N)=O	TDP1 cell noCPT inconclusive, TDP1 cell CPT 16.4µM
CCCc1nc(SCC(=O)Nc2nnc(CC)s2)c2c(=O)n(C)c(=O)n(C)c2n1	TDP1 cell noCPT 3.3µM, TDP1 cell CPT 6.5µM
CC(=O)N1N=C(c2ccc(C)cc2)CC1c1ccco1 (centres undefined)	TDP1 cell noCPT inconclusive
C=CCn1c(=O)c2ccccc2n2c(SCC(C)=O)nnc12	none
COc1ccc(C(=O)NCC(c2cccs2)S(=O)(=O)c2ccc(C)cc2)cc1 (centres undefined)	TDP1 cell noCPT 15µM, TDP1 cell CPT 23µM (no result: HT1080 IDH1KD tx, HT1080NT lethal, IL1B secr inh)
Cc1cccc(C)c1NC(=O)C(c1ccccc1)n1c(=O)c(-c2ccccc2)nc2ccccc21 (centres undefined)	TDP1 cell noCPT 16µM, TDP1 cell CPT inconclusive
NC(=O)C1CCN(c2ccc(S(=O)(=O)N3CCC(Cc4ccccc4)CC3)cn2)CC1	TDP1 cell noCPT 13µM, TDP1 cell CPT inconclusive
OCCCNCc1ccc(-c2ccccc2)cc1	none
CCc1nnc(NC(=O)c2nc(S(=O)(=O)Cc3ccccc3)ncc2Cl)s1	HT1080 IDH1KD tx 7.3µM, TDP1 cell noCPT 18µM, HT1080NT lethal 12µM, TDP1 cell CPT 18µM, IL1B secr inh -100
O=C(NNC(=O)c1cccnc1SCc1cccc([N+](=O)[O-])c1)c1cccnc1	TDP1 cell noCPT inconclusive
FC(F)(F)c1cnc(NNC(=S)Nc2cccnc2)c(Cl)c1	TDP1 cell noCPT 21µM, TDP1 cell CPT inconclusive
COc1ccc2[nH]cc(CCNC(=O)c3ccc4ccccc4n3)c2c1	HT1080 IDH1KD tx inconclusive, TDP1 cell noCPT inconclusive, TDP1 cell CPT inconclusive
COc1cc2c(cc1OC)C(c1ccccc1[N+](=O)[O-])N(C(C)=O)CC2 (centres undefined)	none
Cc1ccc(-c2nc(CCNC(=O)C(=O)Nc3ccc(F)cc3F)cs2)cc1	TDP1 cell noCPT inconclusive (no result: HT1080 IDH1KD tx, HT1080NT lethal, IL1B secr inh)
Cc1cc(C)n(-c2ncnc3c2oc2ccccc23)n1	TDP1 cell noCPT inconclusive, TDP1 cell CPT inconclusive
COc1cc([N+](=O)[O-])ccc1NC(=S)Nc1cc(C(=O)OC(C)C)cc(C(=O)OC(C)C)c1	HT1080 IDH1KD tx inconclusive, TDP1 cell noCPT inconclusive, TDP1 cell CPT 29µM
COc1ccc(CCn2c(-c3cc([N+](=O)[O-])cc([N+](=O)[O-])c3)nc3nc4ccccc4nc32)cc1OC	TDP1 cell noCPT 23µM, TDP1 cell CPT inconclusive
CCCN1CCC(NC(=S)Nc2cccc(Cl)c2Cl)CC1	TDP1 cell noCPT inconclusive, TDP1 cell CPT 18.4µM
O=C(c1ccc(N2CCN(C(=O)c3ccc(F)c(F)c3)CC2)cc1)c1cccc(F)c1	TDP1 cell noCPT 13µM, TDP1 cell CPT 23µM
Cn1c(Cc2ccccc2)nnc1SCc1ccc(C(=O)O)cc1	none
O/N=C(\c1ccc(Cl)cc1)c1cc2ccccc2o1	HT1080 IDH1KD tx inconclusive, TDP1 cell noCPT 18µM, TDP1 cell CPT 18µM
COc1ccccc1N1CCN(C(=O)C2CCN(S(=O)(=O)c3ccc(F)cc3)CC2)CC1	TDP1 cell noCPT inconclusive
O=C(Cn1cnc2cc([N+](=O)[O-])ccc2c1=O)Nc1ccccc1-c1ccccc1	TDP1 cell noCPT inconclusive, TDP1 cell CPT 23µM
CON(C)c1nc(OCC#N)nc(N(C)C)n1	none
CCOC(=O)C1CCCN(CC(=O)/C=C2/N(C)c3ccccc3C2(C)C)C1 (centres undefined)	TDP1 cell noCPT 13µM, TDP1 cell CPT inconclusive
O=C(Nc1c(C(=O)Nc2ccccc2F)oc2ccccc12)c1cc2ccccc2o1	TDP1 cell noCPT inconclusive (no result: HT1080 IDH1KD tx, HT1080NT lethal, IL1B secr inh)
CC(OC(=O)c1cccs1)C(=O)Nc1nc(-c2ccccc2)cs1 (centres undefined)	TDP1 cell noCPT inconclusive, TDP1 cell CPT inconclusive
CCc1ccc(OCC(=O)N/N=C/c2cc([N+](=O)[O-])ccc2N2CCOCC2)cc1	TDP1 cell noCPT inconclusive, TDP1 cell CPT inconclusive
Cc1ccc(NC(=O)c2ccc(=O)[nH]n2)cc1S(=O)(=O)Nc1ccc(SC(F)F)cc1	TDP1 cell noCPT 18.4µM, TDP1 cell CPT 14.6µM
CCN1CCN(CCCNC(=O)c2ccc3c(c2)N(Cc2ccc(C)cc2)CCS3)CC1	HT1080 IDH1KD tx inconclusive, TDP1 cell noCPT inconclusive, HT1080NT lethal inconclusive, TDP1 cell CPT inconclusive
O=C(COC(=O)c1ccc2c(c1)C(=O)N(Cc1ccco1)C2=O)NCC(F)(F)F	none
COc1ccc(/C=C2\C(=O)NCC(=O)N2Cc2ccccc2)cc1	HT1080 IDH1KD tx inconclusive, TDP1 cell noCPT 21µM, HT1080NT lethal inconclusive, TDP1 cell CPT 15µM
Cc1ccc(NC(c2nnc(-c3ccccc3)o2)c2ccccc2F)c([N+](=O)[O-])c1 (centres undefined)	TDP1 cell noCPT 23µM (no result: HT1080 IDH1KD tx, HT1080NT lethal, IL1B secr inh)
CCN(CC)S(=O)(=O)c1cc(NC(=O)COC(=O)c2sc3ccccc3c2Cl)ccc1C	none
O=C(NCc1ccc(Cl)c(Cl)c1)c1cc(C2CCCCN2C(=O)c2ccccc2)on1 (centres undefined)	TDP1 cell noCPT 13µM, TDP1 cell CPT 18µM, IL1B secr inh inconclusive
CNc1ccc(/C=C/C(=O)c2ccc(C)cc2)cc1[N+](=O)[O-]	HT1080 IDH1KD tx inconclusive, TDP1 cell noCPT inconclusive, HT1080NT lethal inconclusive, TDP1 cell CPT inconclusive
CC(=O)Oc1ccc(C(c2ccc(OC(C)=O)cc2)c2ccccn2)cc1	HT1080 IDH1KD tx inconclusive, TDP1 cell noCPT 15µM, HT1080NT lethal inconclusive, TDP1 cell CPT inconclusive, IL1B secr inh -77
COc1ccc(CCNc2cc(C)nc3c(-c4ccccc4)cnn23)cc1OC	HT1080 IDH1KD tx inconclusive, TDP1 cell noCPT 29µM, TDP1 cell CPT inconclusive, IL1B secr inh inconclusive
CN(C)C(=O)C(NC(=O)c1ccccc1)=C(Cl)Cl	none
COc1ccc(N(Cc2cc(=O)[nH]c3ccccc23)C(=O)CCl)cc1	HT1080 IDH1KD tx 23µM, TDP1 cell noCPT 2.1µM, HT1080NT lethal 3.3µM, TDP1 cell CPT 2.1µM, IL1B secr inh -98
Cn1c(N)c(C(=O)CSc2nc(C3CC3)n(-c3ccccc3)n2)c(=O)[nH]c1=O	none
O=C(c1ccccc1)N(c1ccccc1)c1nccc2ccccc12	TDP1 cell noCPT inconclusive
O=C(Nc1ccc(Cl)cc1)N1CCC(CN2CCCCCC2)CC1	TDP1 cell noCPT 23µM, TDP1 cell CPT inconclusive (no result: HT1080 IDH1KD tx, HT1080NT lethal, IL1B secr inh)
